# Screens from PubChem.
# Hits are enriched below; roughly 1.6% of the tested compounds scored in any of these assays.
# PREPL inh = human PREPL enzyme inhibition; hit rate 0.68% among 320,000; inhibition, % at 5.96 µM; recombinant PREPL, fluorescence polarization activity-based probe; in the data active means inhibition above about 43%;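 further: 0% = enzyme with DMSO and 100% = wells lacking enzyme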
# PME-1 inh = blocks human protein phosphatase methylesterase 1; recombinant PME-1, FP-Rh probe fluorescence polarization; inhibition, % at 5.9 µM; hit rate 0.53% among 320,000; AID 2130;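 active means inhibition above the campaign mean of all compounds plus 3 SD, cut at about 26% in these data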;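 further: competitive labeling of PME-1 active site by serine hydrolase directed probe; 0% = PME-1 with DMSO and 100% = wells lacking PME-1 enzyme; inhibitors block probe labeling so polarization falls and inhibition rises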
# MEX-5 binding = C. elegans MEX-5 TCR-2 RNA binding activity. MEX-5/FITC-TCR2 RNA binding, fluorescence polarization; active compounds read low. activity score (negative = inhibition of binding), % at 10 µM. Q9XUB2. hit rate 0.38% among 300,000. AID 1832;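 active means inhibition past about -25% in most replicates, and total fluorescence under double the plate's negative control median, limit read from the data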;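 further: 0% = DMSO and -100% = 5 µM competing unlabeled TCR2 RNA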
# LYPLA1 counter = counter-screen for PME1 inhibitors: inhibitors of human LYPLA1; O75608; recombinant LYPLA1, FP-Rh probe fluorescence polarization; inhibition, % at 5.9 µM; hit rate 0.16% among 320,000;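 active means inhibition above the mean of all tested compounds plus 3 SD, set per campaign, cut at about 14% in these data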;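 further: inhibitors block serine hydrolase probe labeling of LYPLA1 so polarization falls; 0% = enzyme with DMSO and 100% = wells lacking LYPLA1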
# Target sequence (O75608 whole entry, looked up): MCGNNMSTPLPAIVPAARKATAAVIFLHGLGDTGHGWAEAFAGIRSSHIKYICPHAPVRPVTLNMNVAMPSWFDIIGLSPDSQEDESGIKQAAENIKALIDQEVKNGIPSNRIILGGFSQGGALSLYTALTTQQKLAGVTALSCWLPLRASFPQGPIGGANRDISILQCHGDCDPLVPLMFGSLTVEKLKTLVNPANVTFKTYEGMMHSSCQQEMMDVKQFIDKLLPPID
# LYPLA2 counter = blocks human lysophospholipase 2, a PME1 counter-screen; O95372; recombinant LYPLA2, FP-Rh probe fluorescence polarization; inhibition, % at 5.9 µM; hit rate 0.38% among 320,000; AID 2177;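 active means inhibition above the screen-wide mean plus 3 SD, limit set per campaign, cut at about 26% in these data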;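 further: 0% = LYPLA2 with DMSO and 100% = wells lacking LYPLA2 enzyme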
# Target sequence (O95372 whole entry, looked up): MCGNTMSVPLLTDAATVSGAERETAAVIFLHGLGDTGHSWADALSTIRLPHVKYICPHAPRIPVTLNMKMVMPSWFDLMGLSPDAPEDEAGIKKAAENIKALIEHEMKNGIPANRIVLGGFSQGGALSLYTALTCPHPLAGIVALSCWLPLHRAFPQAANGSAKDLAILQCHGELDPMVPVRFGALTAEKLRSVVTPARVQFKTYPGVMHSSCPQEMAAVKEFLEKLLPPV
# Fam108B inh = counter-screen for RBBP9 inhibitors: inhibitors of mouse Fam108B. recombinant Fam108B, FP-Rh probe fluorescence polarization. hit rate 0.33% among 300,000. inhibition, % at 9.51 µM;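 active means inhibition above the screen mean inhibition plus 3 SD, computed separately per campaign, cut at about 18% in these data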;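 further: inhibitors lower polarization as less probe binds the enzyme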
# Numbers without * were called inactive; ? = inconclusive; . = no result shown.
SMILES,PREPL inh,PME-1 inh,MEX-5 binding,LYPLA1 counter,LYPLA2 counter,Fam108B inh
CCC(=O)Nc1ccc2nc3c(=O)[nH]c(=S)[nH]c3nc2c1,13,5,-46*,0,-3,8
CCCC(=O)NC(c1ccccc1Cl)c1c(O)ccc2ccccc12 (stereo not drawn),2,61*,1,0,-6,0
COc1ccc(S(=O)(=O)N2CCC(C(=O)Nc3ccc(S(=O)(=O)N4CCCC4)cc3)CC2)cc1OC,-6,0,1,1,-4,0
C=CCNC(=S)Nc1cc(Cl)ccc1OC,7,4,-40*,5,5,4
C=CCN1c2ccccc2C(=O)CS1(=O)=O,-2,1,.,1,-5,.
CCOc1cc(C2C(C#N)=C(N)OC3=C2C(=O)CC(C)(C)C3)cc([N+](=O)[O-])c1O (stereo not drawn),11,1,-1,2,-5,0
CCOC(=O)N1CC=C2C(C#N)=C(N)C(C#N)(C#N)[C@H](c3ccc(OC(C)C)c(OCC)c3)[C@H]2C1,8,41*,-6,0,5,1
O=C(Cc1nc2ccccc2[nH]c1=O)c1ccccc1,.,.,-61*,.,.,.
NS(=O)(=O)c1ccc(-c2ccc(/C=C3\NC(=S)NC3=O)o2)cc1,11,-3,-65*,-1,-3,2
COC(=O)CCC(=O)OC1(C)C(=O)C=C2C=C(c3ccsc3)OC=C2C1=O (stereo not drawn),6,3,-41*,-2,-2,10
CCCOCC1CC2(CC(C)(c3csc(N)n3)OC2=O)C(=O)O1 (stereo not drawn),6,5,-2,0,-3,-1
CCn1c2ccc(OC)cc2c2nc3ccccc3nc21,9,7,?,2,3,1
NC(=O)[C@@H]1CCCN1Cc1c(C(=O)N2CCc3ccccc3C2)nc2ccc(Cl)cn12,16,4,-32*,-2,-4,-3
O=C1OC/C(=C(/O)c2ccc(Cl)cc2)C1=O,3,-6,1,-4,4,1
CS(=O)(=O)Nc1nc2n(n1)C(c1ccccc1)C=C(c1ccc(Br)cc1)N2 (stereo not drawn),7,-6,-69*,-4,7,2
Cc1cccn2c(=O)c3cc(S(=O)(=O)c4ccccc4)c(=N)n(Cc4cccnc4)c3nc12,-9,-2,-31*,-1,0,8
CCCn1c(O)c(CN2CCCCC2)c(C)c(C#N)c1=O,-5,1,-51*,0,4,0
Cc1cc(C)nc(Nc2ccc(N3CCCC3)cc2)n1,44*,-9,-1,-3,6,-1
COc1cc2c3c(c1)C(C)=CC(C)(C)N3C(=O)C2=O,2,10,1,-2,1,2
COc1ccc(NC(=O)c2sc3nc(-c4cccnc4)ccc3c2N)cc1,17,7,-55*,3,7,2
O=C(/C=C/c1ccccc1)c1ccc2c(c1)OCO2,-10,3,0,0,0,-2
O=C1c2cccc([N+](=O)[O-])c2C(=O)N1CCO,0,-1,-2,-4,-3,0
NC(=O)C[n+]1cccc2ccccc21,10,-3,-36*,2,3,1
Cc1ccc(N=Cc2sc(O)c3ccccc23)c(C)c1,1,-10,-31*,1,-6,-8
COc1ccc(NC(=O)C2CCN(S(=O)(=O)c3c(C)noc3/C=C/N(C)C)CC2)cc1,6,13,-4,-2,6,-3
SMILES,PREPL inh,PME-1 inh,MEX-5 binding,LYPLA1 counter,LYPLA2 counter,Fam108B inh
Oc1c(C=Nc2ccccc2)sc(=S)n1Cc1ccccc1,6,-12,-43*,-16,-10,-1
CC(C)(C)c1ccc(NC(=O)COC(=O)c2ccc([N+](=O)[O-])s2)cc1,24,33*,.,0,16,12
Cc1ccccc1-c1ccc(CN2CCN(C)C(CCO)C2)cc1 (stereo not drawn),26,-17,-1,-1,1,-2
CCOC(=O)N1CCN(CCC(=O)Nc2ccc(OC)cc2OC)CC1,15,1,-3,5,1,-1
CC(=O)Nc1ccc(N/C=C2/CCCC2=O)cc1,5,9,-3,1,6,1
CC(=O)Oc1oc(-c2ccccc2)nc1C=Nc1ccc(N(C)C)cc1,3,2,-33*,0,8,0
COc1cc([C@@H]2Oc3cc(C4Oc5cc(O)cc(O)c5C(=O)[C@H]4O)ccc3O[C@H]2CO)ccc1O (stereo partly drawn),12,-1,.,-3,50*,8
CC1(C)O[C@H]2OC([C@H](O)CON3C(=O)c4ccccc4C3=O)[C@H](O)[C@H]2O1 (stereo partly drawn),10,2,.,1,-1,1
CC(=O)Nc1ccc(N=Cc2nc(-c3ccc(C)cc3)oc2O)cc1,3,-16,-31*,1,3,2
Cc1ccc(Sc2ncccc2O)cc1,-4,-3,0,-3,1,-1
O=C(CN1C(=O)C2CC=C(Cl)CC2C1=O)NCc1ccccc1 (stereo not drawn),-6,2,-27*,1,1,16
COc1cccc(CNC(=O)CCCc2cn(C)c3ccccc23)c1,-11,134*,0,1,4,-1
CCCOc1ccc(/C=c2\sc3nc(-c4ccco4)nn3c2=O)cc1OCC,8,-6,-67*,-3,-7,2
COc1ccc(N=CC2=C(Nc3ccc(OC)cc3)c3c(C)nn(-c4ccccn4)c3CC2)cc1,72*,57*,.,50*,49*,47*
CN1CCc2cccc3c2[C@H]1Cc1ccc(O)c(O)c1-3,20,-8,-84*,-4,-3,-5
CCN1CCN(Cc2c(O)ccc3c2O/C(=C\c2ccccc2)C3=O)CC1,4,4,-34*,1,1,5
COc1ccc(C)cc1Nc1n[n+](-c2ccccc2)c(-c2c(Cl)cccc2Cl)s1,11,9,1,1,-6,5
N#CCCN(C(=O)CSc1nc2ccccc2c(=O)[nH]1)c1ccc(F)cc1,3,.,.,.,.,.
Cc1ccc(O)c(C(=O)c2cc(C#N)c(=O)n(-c3c(C)n(C)n(-c4ccccc4)c3=O)c2)c1,-3,-3,-7,-6,5,3
NC(=O)c1ccc(Oc2ccc(-c3nnco3)cc2)c([N+](=O)[O-])c1,18,0,2,-2,8,4
O=C(/C=C/c1ccc(OCCCF)cc1)Nc1ccnc(-c2cccnc2)n1,6,-50,-51*,-4,-8,-16
CCCC1C2CN(C(C)C)CC=C2C(C#N)=C(N)C1(C#N)C#N (stereo not drawn),12,5,-75*,3,8,1
